Screening results deposited in PubChem BioAssay by National Center for Advancing Translational Sciences (NCATS).
KB-3-1 tox = kills parental KB-3-1 adenocarcinoma cells. 400,000 compounds, 1.4% hits. Potency, µM (titrated, usually from 46.1 µM), usual class: cytotoxic. AID 1347075. KB-3-1 viability, CellTiter-Glo ATP luminescence, 72 h; note: % is set by controls: 0 for no effect and ±100 for the full control effect; nearly all actives have a fitted effect of over 60% in size
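Parental KB-3-1 viability, qHTS format: 72 h compound exposure, 37 °C; CellTiter-Glo; media-only wells and DMSO plates as controls; concentration-effect fits on corrected data.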
KB-V1 MDR tox = kills drug-selected multidrug resistant KB-V1 cells; KB-V1 MDR cells viability, CellTiter-Glo, 72 h; Potency, µM (highest dose often 46.1 µM), most hits filed as cytotoxic; 400,000 compounds, 3.4% hits; AID 1347076; note: % is set by controls: 0 for no effect and ±100 for the full control effect; nearly all actives have a fitted effect of over 60% in size
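Readout: CellTiter-Glo luminescence, 10 min after addition. Cells: KB-V1 MDR subline, 72 h at 37 degrees C with compound. Analysis: corrected, normalized data fitted to concentration-effect curves.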
S2 tox = viability counter-screen for ATXN expression inhibitors; S2 cells (HEK-293 line with an ATXN2-luciferase reporter) viability, CellTiter-Fluor protease fluorescence, 24 h; Potency, µM (top dose mostly 56.7 µM), usual class: cytotoxic; 400,000 compounds, 0.49% hits; AID 651635; note: nearly all actives have a fitted effect of over 40% in size
ATXN2 expr inh = ATXN2 expression inhibition. HEK-293 ATXN2-luciferase reporter, luminescence, 24 h. Potency, µM (titrated, usually from 57 µM), for the others: at the highest dose activity change, negative = inhibition, actives largely listed as inhibitors. 360,000 compounds, 0.72% hits. AID 1745845; note: % is set by controls: 0 for no effect and ±100 for the full control effect; nearly all actives have a fitted effect of over 55% in size
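ATXN2-luciferase reporter cells (luciferase flanked by upstream and downstream ATXN2 gene portions) were treated 24 h at 37 °C with compounds at up to 57 uM. SteadyGlo luminescence gave expression; GF-AFC fluorescence gave viability.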
HT1080-NT tox = kills 2HG-producing HT-1080-NT fibrosarcoma cells; 360,000 compounds, 1.6% hits; HT-1080-NT fibrosarcoma viability, CellTiter-Glo ATP luminescence, 48 h; AID 686970; Potency, µM (doses to about 46.1 µM), inactives show top-dose activity, negative = less viability, usual class: cytotoxic;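 note: NT is the 2HG producing partner of a matched IDH1 knockdown line; 0% = DMSO-treated cells and -100% = media-only wells without cells; nearly all actives have a fitted effect of over 55% in size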
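HT-1080-NT fibrosarcoma cells (2HG-overproducing), 750 cells/well in RPMI with 5% FBS, dosed after 2 h and incubated 48 h at 37C. CellTiter-Glo luminescence normalized to DMSO and no-cell wells; concentration-response curves fitted and classed.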
HT1080 IDH1KD tx = toxicity to HT-1080 IDH1 knockdown cells (counter line) | HT-1080 IDH1 knockdown viability, ATP luminescence, 48 h | Potency, µM (series often up to 46.1 µM), inactives show top-dose activity, negative = toxicity, most hits filed as cytotoxic | 360,000 compounds, 2% hits | AID 686971;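 note: 0% = DMSO wells and -100% = cell-free medium wells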
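Assay cells: HT-1080 with IDH1 knockdown, 750 per well, RPMI/5% FBS. Exposure: 48 h at 37 °C following 2 h pre-incubation. Read: CellTiter-Glo luminescence; fitted concentration-response, curve class assigned.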
Active calls of the source: *; i = inactive; ? = inconclusive; . = not tested or not shown; ! = a repeat was not active; [ ] = another dose, or the depositor's remark. This is a sample that favours compounds with a hit; in the whole collection about 6.2% have one here. Calls come from the whole dose curve; as a rule, active = well fitted curve in the direction sought with a large enough effect; inconclusive = small, poorly fitted or top-dose-only effect, or another doubt; inactive = no such curve, though single readings can be large; an effect the other way counts as inactive or inconclusive. Potency is the fitted concentration of half-maximal effect.

SMILES	KB-3-1 tox	KB-V1 MDR tox	S2 tox	ATXN2 expr inh	HT1080-NT tox	HT1080 IDH1KD tx
Cc1c(C(=O)N2CC(C)OC(C)C2)sc2nc(-c3ccc(F)cc3)cn12 (centres undefined)	?	8.2µM*	i	1.4%	18.6%	-3.6%
N#Cc1c(-c2ccccc2)c(-c2ccccc2)nn(CC(=O)NNC(=O)Nc2ccccc2)c1=O	5.8µM*	i	i	-2.6%	2.31µM*	3.26µM*
O=C(C[n+]1cccc2cc(Cl)ccc21)c1ccc2c(c1)CCCC2	i	i	.	.	.	.
O=c1c2ccccc2nc2c3ccccc3c3nncn3n12	?	7.31µM*	i	8.8%	7.2%	-0.7%
O=C(CN(Cc1ccc(Cl)c(Cl)c1)S(=O)(=O)c1ccccc1)N/N=C\c1ccc2c(c1)OCO2	?	20.6µM*	i	-15.8%	?	-6.5%[9.24 µM]
Cc1ccc(Cl)cc1N1CCN(C(=O)Cn2c(-c3cccs3)cc3cc(F)ccc32)CC1	i	i	i	8.4%	.	.
CN(C)c1ccc(/C=C/c2ccc3ccccc3n2)cc1	8.2µM*!	7.31µM*!	.	.	?	?
O=C(N/N=C/c1cc([N+](=O)[O-])ccc1O)c1cccc(N2CCCC2=O)c1	?	i	?	17.8µM*	?	?
O=C(N/N=C/c1cccc([N+](=O)[O-])c1)c1cccc2cc[nH]c12	i	i	i	-15.1%	-9.2%	-4.2%
Cc1sc2ccccc2[n+]1CCc1ccccc1	i	i	.	.	.	.
CCN(Cc1ccccc1)C(c1ccc(C(F)(F)F)cc1)c1nnnn1C(C)(C)C (centres undefined)	16.4µM*	20.6µM*	i	?	-2.3%	-0.6%
Cc1ccc([N+](=O)[O-])c(OCCN2CCC(Cc3ccccc3)CC2)c1	?	20.6µM*	i	-27.0%	20.6µM*	16.4µM*
Cc1ccc(NC(=O)CSc2nn(-c3ccccc3)c(=S)s2)cc1S(=O)(=O)N(C)C	?	6.51µM*	i	-24.7%	-15.1%	?
COc1ccccc1NS(=O)(=O)c1cccc(NC(=O)Nc2ccc(Cl)cc2)c1	?	?	?	?	?	18.4µM*
Cc1cc(Cl)c(S(=O)(=O)N2CCN(c3ccc(F)cc3)CC2)cc1OCC(=O)NC1CCCCC1	0.731µM*	?	?	-22.7%	?	-22.9%
COc1ccccc1-c1ccnc(-n2ncc(C(=O)NCCc3ccccn3)c2C)n1	.	.	i	.	.	.
O=C(N/N=C/c1ccc(Br)s1)c1cccnc1	i	i	i	2.8%	9.7%	11.4%
CCC(C)N1C(=O)c2ccccc2C1C(=O)NC1CCCCCC1 (centres undefined)	i	18.4µM*	i	4.1%	-2.8%	9.4%
COc1cc(NC(=O)c2cnc(N)o2)cc(C(=O)Nc2cccc(C(F)(F)F)c2)c1	?	i	20µM*	?	-15.9%	-18.7%
COc1ccc(S(=O)(=O)N2CCC(n3c(C)nc4cccnc43)CC2)cc1Cl	i	i	i	-15.2%	.	.
CN1CCN(C(=O)CCS(=O)(=O)c2cc3c(cc2Cl)NC(=O)CO3)CC1	i	i	i	0.4%	4.7%	1.1%
Cc1ccc(NC(=O)Cn2c(=O)ccc3cc(S(=O)(=O)N4CCC(C)CC4)ccc32)c(C)c1	i	i	i	-3.9%	.	.
CC(=O)Nc1ccc(NC(=O)c2cc(C)nn2-c2ccccc2)cc1	i	i	i	4.0%	4.9%	2.3%
C=CCNc1nc(-c2sc(NC(C)=O)nc2C)cs1	i	?	i	16.1%	-2.0%	-20.2%
CCc1ccc(N2C=C(C(=O)OC)C(c3ccc(OC)cc3)C(C#N)=C2N)cc1 (centres undefined)	?	18.4µM*	.	.	?	?
SMILES	KB-3-1 tox	KB-V1 MDR tox	S2 tox	ATXN2 expr inh	HT1080-NT tox	HT1080 IDH1KD tx
C/C(=N\Nc1nc(C)cc(-c2ccccc2)n1)c1ccc(F)cc1	?	i	i	.	3.8%	-10.3%
CCC(=O)Nc1sc2c(c1C#N)CC(C)(C)NC2(C)C	i	i	i	19.9%	9.1%	3.5%
COc1cccc(N2CCN(c3nc(-c4ccccc4C)cc(=O)[nH]3)CC2)c1	?	?	i	0.708µM*	?	?
CN(CCC#N)c1ccc(C=C(C#N)c2ccc(Br)cc2)cc1	i	16.4µM*	i	.	-27.8%	?
CCC1CN(CC(=O)NC(C)c2cn(C)nc2C)Cc2cc(OC)ccc2O1 (centres undefined)	.	.	i	.	.	.
Cc1c(Cl)cccc1NC(=O)COC(=O)c1c2c(nc3ccccc13)CCN(Cc1ccccc1)C2	?	2.06µM*	i	-18.2%	?	?
COc1cccc(-n2c(-c3ccco3)nc3c(cnn3-c3ccc(C)cc3)c2=O)c1	?	i	i	?	.	.
CC(C)C1C(=O)N(Cc2cn(Cc3ccco3)nn2)CCS(=O)(=O)N1Cc1ccc(-c2ccc(Cl)c(Cl)c2)cc1 (centres undefined)	i	13µM*	?	0.0%	?	?
Cc1cc(N2CCC(C(=O)Nc3ccc(F)cc3C)CC2)n2nc(C)c(-c3ccc(Cl)cc3)c2n1	i	i	i	4.0%	.	.
COc1ccccc1N1CCN(C(=O)CCn2cnc3onc(-c4ccc(F)cc4)c3c2=O)CC1	i	i	i	-10.1%	.	.
COc1ccc(/C=C/c2cc(-c3ccc(C)cc3)o[n+]2C)cc1	?	i	?	?	14.6µM*	6.51µM*
O=C(CCc1ccccc1)NCC(c1ccco1)N1CCc2ccccc21 (centres undefined)	3.66µM*	7.31µM*	i	-10.3%	6.51µM*	5.17µM*
CN1c2ccc(Cl)cc2-c2nc(SCC(=O)NCc3ccc(F)cc3)ncc2S1(=O)=O	i	i	i	-4.0%	.	.
O=C(/C=C/c1cccc(C(F)(F)F)c1)Nc1cccc(C(F)(F)F)c1	?	?	?	?	11.2µM*	7.94µM*
N=C(N)SCc1ccc(Cl)c2ccccc12	i	23.1µM*	?	-10.8%	-13.5%	-8.8%
Cn1c(=O)[nH]c2cc(-c3noc(-c4cccc(Cl)c4)n3)ccc21	i	i	i	10.4%	.	.
COc1cc(/C=C/c2nc3ccccc3c(=O)[nH]2)ccc1OC(F)F	i	i	i	11.4%	5.7%	-2.6%
Cn1nnnc1Sc1ncnc2scc(-c3ccccc3)c12	?	?	?	?	-4.4%	-22.9%
CC1=C(C(=O)Nc2ccc(Cl)cc2)C(C(C)C)n2nc(SCc3cccc(C)c3)nc2N1 (centres undefined)	i	?	i	1.2%	.	.
CSc1ccc(Cn2c(C)c(C(=O)NCc3ccc4c(c3)OCCO4)sc2=O)cc1	i	18.4µM*	i	-35.7%	0.3%	-29.6%
